“And” between values parts separate entries of the source, which are not always exact repeats. Equal values may be shown once. Inconclusive results are not listed. A number with no mark means an inactive call. The source made the active and inactive calls. Calls come from the whole dose curve; as a rule, active = well fitted activation curve with a large enough effect in the signal ratio (not every such curve was filed as active); inconclusive = small, poorly fitted or top-dose-only effect, or a change in a side signal; inactive = flat fitted curve, though single readings scatter; the % refers to the signal ratio.
Potency is the fitted concentration of half-maximal effect.

This test is described as follows: qHTS assay for small molecule activators of the p53 signaling pathway (AID 651743). For activation: series mostly up to about 92 µM; % of control where 0% means no effect. The settings on record: HCT-116 p53RE-bla, beta-lactamase FRET ratio, 16 h; activation: hits give high values. The source says:
National Center for Advancing Translational Sciences [NCATS] NIH Chemical Genomics Center [NCGC] U.S. Environmental Protection Agency [EPA] National Institutes of Environmental Health Sciences [NIEHS] National Toxicology Program [NTP] Assay Overview: p53, a tumor suppressor protein, is activated following cellular insult, including DNA damage and other cellular stresses. The activation of p53 regulates cell fate by inducing DNA repair, cell cycle arrest, apoptosis, or cellular senescence. The activation of p53, therefore, is a good indicator of DNA damage and other cellular stresses. The CellSensor p53RE-bla HCT-116 cell line (Invitrogen) contains a stably integrated beta-lactamase reporter gene under control of the p53 response elements. The activation of the report gene under culture conditions can be detected by fluorescence intensity. This cell line can be used to screen chemicals in a 1536-well plate format and to identify agonists that activate p53 signaling pathway.
Assay Protocol Summary: The p53RE-bla cells were dispensed at 4,000 cells/5 ul/well in 1536-well black wall/clear bottom plates using a Multidrop dispenser. After the assay plates were incubated at a 37 C/5% CO2 incubator for 5 hours, 23 nL of compounds dissolved in DMSO, positive controls or DMSO only was transferred to the assay plate by a pin tool. The plates were incubated at 37 C for 16 hours. After 1 uL of LiveBLAzer B/G FRET substrate was added using a Flying Reagent Dispenser, the plates were incubated at room temperature for 2 hours, and fluorescence intensity was measured by an Envision plate reader.
A general note: In qHTS, concentration-response curves come from the screen itself.
As to `O=C(OCc1ccccc1)c1ccc(O)cc1`, the activation is -6.7%.

Take `[O-][N+](=Nc1ccccc1)c1ccccc1`: the activation is 1.25%.

Turning to `C[C@H](CCC(=O)O)[C@H]1CC[C@H]2[C@@H]3CC[C@@H]4C[C@H](O)CC[C@]4(C)[C@H]3C[C@H](O)[C@]12C`, the activation was -2.17%.

On to `OCl`, for which the activation is -2.68%.

On to `OCC(O)CO`, for which the activation was -2.04% and 0.703%.

For `ClC(Cl)Cl`, the activation was 0.456%.

With `NCCN`, the activation is 3.88%.

`CO/N=C(/C(=O)N[C@@H]1C(=O)N2C(C(=O)O)=C(COC(N)=O)CS[C@H]12)c1ccco1`: the activation is 1.84%.

For `N[C@@H](Cc1cc(I)c(Oc2ccc(O)c(I)c2)c(I)c1)C(=O)O`, the activation was 5%.

`C=C(C)C1CC=C(C)CC1` (configuration not stated): the activation was -4.46%.

For `C[C@H](CCC(=O)O)[C@H]1CC[C@H]2[C@@H]3[C@H](O)C[C@@H]4C[C@H](O)CC[C@]4(C)[C@H]3C[C@H](O)[C@]12C`, the activation was -1.29%.

Take `Cc1ccc(S(=O)(=O)NCl)cc1`: the activation is -0.574%.

For the molecule `c1ccc2ccccc2c1`, the activation was -7.12% and -1.33%.

With `OB(O)O`, the activation is -0.565% and -2.3%.

Turning to `CC[C@H]1OC(=O)[C@H](C)[C@@H](O[C@H]2C[C@@](C)(OC)[C@@H](O)[C@H](C)O2)[C@H](C)[C@@H](O[C@@H]2O[C@H](C)C[C@H](N(C)C)[C@H]2O)[C@](C)(O)C[C@@H](C)CN(C)[C@H](C)[C@@H](O)[C@]1(C)O`, the activation is -5.82%.

For the molecule `Nc1nccs1`, the activation was 2.07%.

With `Nc1ncnc2c1ncn2[C@H]1CC[C@@H](CO)O1`, the activation was -6.3% and -2.15%.

On to `Nc1ccc(N=Nc2ccccc2)c(N)n1`, for which the activation is 2.09% and 13.7%.

Take `CO`: the activation is -0.522%.

Take `CCCCO`: the activation was 0.244% and -1.87%.

In the case of `Oc1cccc(O)c1O`, the activation is 2.6%.

As to `CO[C@@H]1[C@H](OC(=O)/C=C/C=C/C=C/C=C/C(=O)O)CC[C@]2(CO2)[C@H]1[C@@]1(C)O[C@@H]1CC=C(C)C`, the activation was -4.17%.

With `COC(=O)c1ccccc1O`, the activation was 0.469% and 1.6%.

With `CC(C)(C)CC(C)(C)c1ccc(OCCO)cc1`, the activation was 9.34%.

As to `CCCCC`, the activation was 2.34%.

In the case of `OCCOCCOCCO`, the activation was 1.43% and -1.5%.

On to `CC1=CCC2CC1C2(C)C` (configuration not stated), for which the activation is -1.57%.

For `CC(C)CCCCCCc1ccc(O)cc1`, the activation was 2.32%.

In the case of `CCCCCCCCCCCCCCCCCC(=O)OC[C@@H](O)[C@H]1OC[C@H](O)[C@H]1O`, the activation was -1.65%.

In the case of `CC(C)CCC[C@@H](C)[C@H]1CC[C@H]2[C@@H]3CC=C4C[C@@H](O)CC[C@]4(C)[C@H]3CC[C@]12C`, the activation was -0.872%.

Consider `Cc1ccc(S(=O)(=O)O)cc1C`, for which the activation was -1.09%.

Take `NCCO/C=C/[C@H](N)C(=O)O`: the activation was 7.75%.

As to `C=CC(C)(O)CC/C=C(\C)CCC=C(C)C` (configuration not stated), the activation was -1.4%.

In the case of `Cc1ncc[nH]1`, the activation is -3.81%.

Turning to `C[Si](C)(C)O[Si](C)(C)C`, the activation was -3.5%.

As for `Oc1ccc(/C=C/c2cc(O)cc(O)c2)cc1`, the activation is 5.17% and 7.3%.

`O=c1n(CC2CO2)c(=O)n(CC2CO2)c(=O)n1CC1CO1` (configuration not stated): the Potency was 15.8 µM (active) and 39.8 µM (active).

For the origin of these results see PubChem BioAssay (NCATS).
